In PubChem BioAssay:
For some of these results: Potency and affinity values are given separately. The source made the active and inactive calls. Unless noted, the rule behind the calls is not given here.

Tests used:
[1] = antimalarial activity against Dd2 strain (AID 2302;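 active = growth inhibition above 50% at the single 2 µM test dose, taken to imply half-maximal potency below 2 µM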;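 note: 0% = DMSO untreated growth and 100% = chloroquine plus artemisinin killed control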); conditions: P. falciparum Dd2 in RBCs, LDH growth readout, 72 h; at 2 µM; hits give high values
[2] = HepG2 cytotoxicity, primary screen, cytotoxicity control for P. falciparum antimalarial project, cell-based, ATP luminescence (AID 2303;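 active = inhibition above 50%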;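 note: 0% = DMSO wells and 100% = digitonin-killed cells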); conditions: HepG2 viability, 24-48 h, at 10 µM, hits give high values
[3] = target: L-lactate dehydrogenase (Plasmodium falciparum (isolate CDC / Honduras)) (UniProt Q27743); test: PfLDH activity inhibition – cell lysate, 3D7 strain, counter-screen for P. falciparum growth inhibition project (AID 2304);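 note: 0% = vehicle and 100% = reference inhibitor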; conditions: P. falciparum 3D7 crude extract, LDH APAD/NBT absorbance; at 2 µM; hits give high values
[4] = inhibition of 3D7 malaria parasite growth – strain 3D7 (AID 2306);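 note: 0% = DMSO wells and 100% = chloroquine plus artemisinin control wells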; conditions: P. falciparum 3D7 erythrocytic growth, LDH absorbance, 72 h; at 2 µM; hits give high values
[5] = target: Calcium-dependent protein kinase 1 (Plasmodium falciparum (isolate 3D7)) (UniProt P62344); test: PfCDPK1 kinase inhibitors, biochemical, TCAMS library (AID 1159585; cut-off not given, nearly all actives have IC50 up to about 0.98 µM;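 note: inhibitors leave more ATP so luminescence rises with inhibition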); conditions: recombinant PfCDPK1, Kinase-Glo ATP depletion luminescence
[6] = target: Plasmodium falciparum protein kinase 6 (PK6, PF3D7_1337100) (UniProt Q8IDW1); test: PfPK6 kinase inhibitors, biochemical, TCAMS library (AID 1159586); conditions: recombinant PfPK6, Kinase-Glo ATP depletion luminescence
[7] = target: Protein kinase 7 (PK7), Plasmodium falciparum 3D7 (PF3D7_0213400) (UniProt Q7YTF7); test: inhibition of Plasmodium PK7 catalytic activity – biochemical, TCAMS antimalarial set, Kinase-Glo luminescence (AID 1159587); conditions: recombinant PfPK7, Kinase-Glo ATP depletion luminescence
[8] = target: Calcium-dependent protein kinase 4 (Plasmodium falciparum (isolate 3D7)) (UniProt Q8IBS5); test: PfCDPK4 kinase inhibitors, biochemical, TCAMS library (AID 1159588; cut-off not given, nearly all actives have IC50 up to about 0.91 µM); conditions: recombinant PfCDPK4, Kinase-Glo ATP depletion luminescence
Chain of Calcium-dependent protein kinase 4 (Plasmodium falciparum (isolate 3D7)) (Q8IBS5 whole entry, looked up): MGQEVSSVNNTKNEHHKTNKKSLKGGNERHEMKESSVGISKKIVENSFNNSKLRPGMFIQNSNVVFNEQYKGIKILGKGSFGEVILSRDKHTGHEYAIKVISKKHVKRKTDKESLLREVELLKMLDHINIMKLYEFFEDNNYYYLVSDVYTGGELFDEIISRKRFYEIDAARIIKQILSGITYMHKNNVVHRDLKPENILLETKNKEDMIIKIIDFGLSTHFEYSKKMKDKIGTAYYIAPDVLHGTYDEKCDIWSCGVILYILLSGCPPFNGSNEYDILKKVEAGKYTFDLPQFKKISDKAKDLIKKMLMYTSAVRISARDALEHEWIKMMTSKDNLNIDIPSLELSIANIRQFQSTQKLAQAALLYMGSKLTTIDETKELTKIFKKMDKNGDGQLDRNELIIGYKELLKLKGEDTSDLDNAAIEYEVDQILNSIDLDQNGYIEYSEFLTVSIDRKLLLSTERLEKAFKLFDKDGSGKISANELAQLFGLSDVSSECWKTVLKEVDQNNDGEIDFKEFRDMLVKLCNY

Chain of Plasmodium falciparum protein kinase 6 (PK6, PF3D7_1337100) (Q8IDW1 1-305): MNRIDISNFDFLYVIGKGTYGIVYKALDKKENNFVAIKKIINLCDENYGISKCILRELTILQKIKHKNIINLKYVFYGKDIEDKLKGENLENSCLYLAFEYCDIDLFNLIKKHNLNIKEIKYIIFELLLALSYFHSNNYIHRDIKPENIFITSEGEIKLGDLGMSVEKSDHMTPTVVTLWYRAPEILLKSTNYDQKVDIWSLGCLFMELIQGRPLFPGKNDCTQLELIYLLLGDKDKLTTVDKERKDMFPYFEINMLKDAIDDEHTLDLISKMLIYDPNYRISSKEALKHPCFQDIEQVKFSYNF
Chain of L-lactate dehydrogenase (Plasmodium falciparum (isolate CDC / Honduras)) (Q27743 whole entry, looked up): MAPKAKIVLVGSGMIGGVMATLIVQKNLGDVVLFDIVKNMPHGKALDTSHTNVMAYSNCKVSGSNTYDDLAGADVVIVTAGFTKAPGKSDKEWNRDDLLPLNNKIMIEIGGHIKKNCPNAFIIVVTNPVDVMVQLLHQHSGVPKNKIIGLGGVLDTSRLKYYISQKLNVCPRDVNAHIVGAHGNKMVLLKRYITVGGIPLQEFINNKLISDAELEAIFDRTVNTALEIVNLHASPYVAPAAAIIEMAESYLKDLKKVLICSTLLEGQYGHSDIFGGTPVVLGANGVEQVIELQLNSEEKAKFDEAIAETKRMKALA
Chain of Calcium-dependent protein kinase 1 (Plasmodium falciparum (isolate 3D7)) (P62344 whole entry, looked up): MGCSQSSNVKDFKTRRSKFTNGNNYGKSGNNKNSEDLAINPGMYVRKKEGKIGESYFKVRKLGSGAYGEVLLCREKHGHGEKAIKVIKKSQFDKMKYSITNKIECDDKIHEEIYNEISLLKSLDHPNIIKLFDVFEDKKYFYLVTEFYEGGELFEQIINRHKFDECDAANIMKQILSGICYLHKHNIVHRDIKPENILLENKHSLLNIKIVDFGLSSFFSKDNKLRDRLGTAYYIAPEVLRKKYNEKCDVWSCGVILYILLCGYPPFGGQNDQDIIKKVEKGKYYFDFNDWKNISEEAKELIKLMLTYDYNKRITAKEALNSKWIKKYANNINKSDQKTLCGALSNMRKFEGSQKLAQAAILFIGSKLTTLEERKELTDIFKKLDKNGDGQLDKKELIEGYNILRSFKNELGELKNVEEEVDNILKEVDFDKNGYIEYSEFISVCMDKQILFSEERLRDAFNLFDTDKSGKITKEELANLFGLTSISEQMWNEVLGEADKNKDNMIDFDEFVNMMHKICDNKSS
Chain of Protein kinase 7 (PK7), Plasmodium falciparum 3D7 (PF3D7_0213400) (Q7YTF7 1-343): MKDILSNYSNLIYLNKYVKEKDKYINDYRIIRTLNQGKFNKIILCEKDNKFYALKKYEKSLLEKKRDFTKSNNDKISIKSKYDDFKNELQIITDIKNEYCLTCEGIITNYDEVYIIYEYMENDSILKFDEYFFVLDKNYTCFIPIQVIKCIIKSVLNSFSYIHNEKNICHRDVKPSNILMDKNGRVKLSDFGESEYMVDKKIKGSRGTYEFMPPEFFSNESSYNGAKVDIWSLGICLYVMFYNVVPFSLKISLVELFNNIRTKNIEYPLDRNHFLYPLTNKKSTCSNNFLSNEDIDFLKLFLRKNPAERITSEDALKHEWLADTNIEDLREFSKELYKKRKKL

CCc1ccc(O)c(-c2cc(C(=O)Nc3ccc(OC)c(Cl)c3)[nH]n2)c1
inactive: inhibition [2] 15% | inhibition [3] -1% | outcome [5] | outcome [6] | outcome [7] | outcome [8]
active: growth inhibition [1] 97% | growth inhibition [4] 93%

COc1ccccc1CN1CCC(NC(=O)c2ccc(-c3cccc(Cl)c3)s2)CC1
active: growth inhibition [4] 84%
inactive: growth inhibition [1] 9% | inhibition [2] 49% | inhibition [3] -1% | outcome [5] | outcome [6] | outcome [7] | outcome [8]

CN1CCCC1CCNC(=O)[C@H](CC1CCCCC1)NC(=O)c1ccc(O)c(-c2ccc(Cl)c(Cl)c2)c1 (stereo partly drawn)
active: growth inhibition [4] 98%
inactive: growth inhibition [1] 35% | inhibition [2] 0% | inhibition [3] 3% | outcome [5] | outcome [6] | outcome [7] | outcome [8]

CCOC(=O)c1c(C)noc1Nc1cccc(C)c1C
active: growth inhibition [4] 98%
inactive: growth inhibition [1] -2% | inhibition [2] 8% | inhibition [3] 2% | outcome [5] | outcome [6] | outcome [7] | outcome [8]

O=c1cc(NCc2ccccc2NCc2ccc(Cl)c(Cl)c2)[nH]c2ccccc12
active: growth inhibition [1] 98% | growth inhibition [4] 93%
inactive: inhibition [2] 10% | inhibition [3] 3% | outcome [5] | outcome [6] | outcome [7] | outcome [8]

CCCCCCCc1c(C)[nH]c2c(OC)cccc2c1=O
active: growth inhibition [1] 85% | growth inhibition [4] 89%
inactive: inhibition [2] -5% | inhibition [3] 5% | outcome [5] | outcome [6] | outcome [7] | outcome [8]

O=C(Nc1ccc(Cl)c(Cl)c1)N(Cc1ccccc1Br)C1CCNCC1
inactive: growth inhibition [1] 8% | inhibition [2] 13% | inhibition [3] 7% | outcome [5] | outcome [6] | outcome [7] | outcome [8]
active: growth inhibition [4] 96%

COc1ccc(Cc2c(C)nc3nc(N)nc(N)c3c2C)cc1
inactive: growth inhibition [1] 2% | inhibition [3] 8% | outcome [5] | outcome [6] | outcome [7] | outcome [8]
active: inhibition [2] 61% | growth inhibition [4] 93%

CCCN1CCc2c(sc3nc(SCC(=O)Nc4ccc(C)cc4)n(-c4ccc(C)cc4)c(=O)c23)C1
inactive: inhibition [2] 0% | inhibition [3] -5% | outcome [5] | outcome [6] | outcome [7] | outcome [8]
active: growth inhibition [1] 71% | growth inhibition [4] 92%

CCCCCCc1cnc2nc(N)nc(N)c2c1C
active: inhibition [2] 67% | growth inhibition [4] 93%
inactive: growth inhibition [1] 20% | inhibition [3] -8% | outcome [5] | outcome [6] | outcome [7] | outcome [8]

CCN(CC)CCCC(C)Nc1ccnc2ccc(OC)cc12 (stereo not drawn)
inactive: growth inhibition [1] -3% | inhibition [2] 7% | inhibition [3] -2% | outcome [5] | outcome [6] | outcome [7] | outcome [8]
active: growth inhibition [4] 102%

NC(=O)c1cccc(Nc2nccc(Nc3ccc(Oc4cccc(Cl)c4)c(Cl)c3)n2)c1
active: growth inhibition [4] 93%
inactive: growth inhibition [1] 12% | inhibition [2] -3% | inhibition [3] 1% | outcome [5] | outcome [6] | outcome [7] | outcome [8]

O=C(O)C1CC(=O)N(c2ccc(Cl)cc2)C1 (stereo not drawn)
active: inhibition [2] 51% | growth inhibition [4] 97%
inactive: growth inhibition [1] 33% | inhibition [3] 6% | outcome [5] | outcome [6] | outcome [7] | outcome [8]

O=C(Nc1cccc(C(F)(F)F)c1)NC1CCN(c2ccnc3ccccc23)CC1
active: growth inhibition [4] 101%
inactive: growth inhibition [1] 43% | inhibition [2] 23% | inhibition [3] -1% | outcome [5] | outcome [6] | outcome [7] | outcome [8]

CCc1cc2c3c(N)nc(N)nc3ccc2n1C(CC)CC
inactive: growth inhibition [1] 12% | inhibition [3] 5% | outcome [5] | outcome [6] | outcome [7] | outcome [8]
active: inhibition [2] 71% | growth inhibition [4] 96%

CC1CCc2c(C(=O)Nc3c(F)cc(F)cc3Br)csc2C1 (stereo not drawn)
inactive: inhibition [2] -1% | inhibition [3] 3% | outcome [5] | outcome [6] | outcome [7] | outcome [8]
active: growth inhibition [1] 59% | growth inhibition [4] 96%

CCC(C)NS(=O)(=O)c1ccc2nc(Nc3ccc(C)c(Cl)c3)n(C(C)C(C)C)c2c1 (stereo not drawn)
active: growth inhibition [1] 98% | growth inhibition [4] 98%
inactive: inhibition [2] 22% | inhibition [3] 1% | outcome [5] | outcome [6] | outcome [7] | outcome [8]

CC1CN(Cc2ccccc2)CCN1c1ccc(NC(=O)c2cccs2)cc1 (stereo not drawn)
active: growth inhibition [1] 96% | growth inhibition [4] 96%
inactive: inhibition [2] 0% | inhibition [3] -2% | outcome [5] | outcome [6] | outcome [7] | outcome [8]

CCCc1cc(Cc2cnc(N)nc2N)cc(CCC)c1OCCCCCC(=O)OCC
inactive: growth inhibition [1] -3% | inhibition [2] 12% | inhibition [3] -1% | outcome [5] | outcome [6] | outcome [7] | outcome [8]
active: growth inhibition [4] 95%

CCN1CCN(CCCCNc2c3ccccc3nc3ccccc23)CC1
active: growth inhibition [4] 100%
inactive: growth inhibition [1] -5% | inhibition [2] 22% | inhibition [3] 8% | outcome [5] | outcome [6] | outcome [7] | outcome [8]

Cc1cc(N2CCCC2=O)ccc1-c1ccc(C(=O)N2CCC(Oc3cccc(Cl)c3)CC2)cc1
inactive: inhibition [2] 34% | inhibition [3] -3% | outcome [5] | outcome [6] | outcome [7] | outcome [8]
active: growth inhibition [1] 98% | growth inhibition [4] 99%

CCNc1cc(C(=O)N[C@@H](Cc2ccccc2)[C@H](O)CNCCc2ccccc2)cc(N2CCCCS2(=O)=O)c1
inactive: inhibition [2] 14% | inhibition [3] 7% | outcome [5] | outcome [6] | outcome [7] | outcome [8]
active: growth inhibition [1] 91% | growth inhibition [4] 98%

COc1cccc(C(=O)Nc2ccc(Nc3nc(C)cc(N4CCCCC4)n3)cc2)c1OC
active: growth inhibition [4] 92%
inactive: growth inhibition [1] 27% | inhibition [2] 47% | inhibition [3] 1% | outcome [5] | outcome [6] | outcome [7] | outcome [8]

Cc1cccc(C(=O)N2CCN(Cc3cccc(NC(=O)c4cccs4)c3)CC2)c1
inactive: inhibition [2] 5% | inhibition [3] 0% | outcome [5] | outcome [6] | outcome [7] | outcome [8]
active: growth inhibition [1] 95% | growth inhibition [4] 95%

CCCCCCn1c(Sc2ccc(C#N)c([N+](=O)[O-])c2)nnc1-c1cccc(Cl)c1
inactive: inhibition [2] 17% | inhibition [3] 1% | outcome [5] | outcome [6] | outcome [7] | outcome [8]
active: growth inhibition [1] 90% | growth inhibition [4] 96%

CCn1ccc2c(N3CCCC3=O)cc(C(=O)N[C@@H](Cc3ccccc3)[C@H](O)CNCc3cccc(OC)c3)cc21
active: growth inhibition [1] 92% | growth inhibition [4] 94%
inactive: inhibition [2] 4% | inhibition [3] -5% | outcome [5] | outcome [6] | outcome [7] | outcome [8]

CCc1nc(N)nc(N)c1-c1ccc(F)cc1
inactive: growth inhibition [1] -3% | inhibition [3] -2% | outcome [5] | outcome [6] | outcome [7] | outcome [8]
active: inhibition [2] 52% | growth inhibition [4] 96%

C[C@H](Cc1ccc(OCCCCOc2ccc(C[C@@H](C)NC[C@H](O)c3cccc(Cl)c3)cc2)cc1)NC[C@H](O)c1cccc(Cl)c1
inactive: inhibition [3] 7% | outcome [5] | outcome [6] | outcome [7] | outcome [8]
active: growth inhibition [1] 92% | inhibition [2] 68% | growth inhibition [4] 100%

CC(N)(Cc1ccc(O)cc1)c1nn[nH]n1 (stereo not drawn)
inactive: growth inhibition [1] 2% | inhibition [2] 7% | inhibition [3] 4% | outcome [5] | outcome [6] | outcome [7] | outcome [8]
active: growth inhibition [4] 93%

CN1CCN(c2ccc(-c3nc4c(C(N)=O)c(OCc5cc(Cl)cc(Cl)c5)ccc4[nH]3)cc2)CC1
active: growth inhibition [1] 85% | growth inhibition [4] 100%
inactive: inhibition [2] 45% | inhibition [3] -2% | outcome [5] | outcome [6] | outcome [7] | outcome [8]

Nc1c2c(nc3ccc(NC(=O)Cc4ccccc4)cc13)CCCC2
inactive: growth inhibition [1] -2% | inhibition [2] 9% | inhibition [3] 6% | outcome [5] | outcome [6] | outcome [7] | outcome [8]
active: growth inhibition [4] 101%

Fc1ccc2nc(-c3ccc(-c4ccc(CNCCN5CCNCC5)cc4)cc3)[nH]c2c1
inactive: inhibition [3] -3% | outcome [5] | outcome [6] | outcome [7] | outcome [8]
active: growth inhibition [1] 70% | inhibition [2] 94% | growth inhibition [4] 96%

CCCCN=C(N)c1ccc(OCCCCCOc2ccc(C(N)=NCCCC)cc2)cc1
active: growth inhibition [1] 99% | growth inhibition [4] 99%
inactive: inhibition [2] 19% | inhibition [3] -4% | outcome [5] | outcome [6] | outcome [7] | outcome [8]

O=C(NCCCCN1CCC(c2ccc3c(c2OCc2ccccn2)CCCC3)CC1)c1ccc(NC(=O)c2ccc(Cl)cc2)cc1
inactive: inhibition [2] 31% | inhibition [3] -3% | outcome [5] | outcome [6] | outcome [7] | outcome [8]
active: growth inhibition [1] 70% | growth inhibition [4] 101%

COc1cccc(Nc2nc(C)cc(NCc3ccc(-c4c(C)noc4C)cc3)n2)c1
active: growth inhibition [4] 98%
inactive: growth inhibition [1] 42% | inhibition [2] 33% | inhibition [3] -1% | outcome [5] | outcome [6] | outcome [7] | outcome [8]

COc1ccc(CNCc2ccc(-c3ccc(-c4nc5c(C)cccc5[nH]4)s3)cc2)cc1
active: growth inhibition [1] 89% | inhibition [2] 54% | growth inhibition [4] 100%
inactive: inhibition [3] 3% | outcome [5] | outcome [6] | outcome [7] | outcome [8]

O=C(Nc1ccc(Cl)c(Cl)c1)Nc1cc(C(F)(F)F)ccc1Cl
inactive: inhibition [2] -1% | inhibition [3] -4% | outcome [5] | outcome [6] | outcome [7] | outcome [8]
active: growth inhibition [1] 85% | growth inhibition [4] 101%

CCOc1cc(C(=O)NC2CC(C)(C)NC(C)(C)C2)ccc1-c1nc2ccc(Cl)cc2[nH]1
active: growth inhibition [1] 64% | growth inhibition [4] 100%
inactive: inhibition [2] 46% | inhibition [3] 4% | outcome [5] | outcome [6] | outcome [7] | outcome [8]

Cc1cc(-c2ccc3c(c2)CCN(CCC2CCC(NC(=O)/C=C/c4cccc(Cl)c4)CC2)CC3)on1 (stereo not drawn)
inactive: growth inhibition [1] 49% | inhibition [2] 16% | inhibition [3] -4% | outcome [5] | outcome [6] | outcome [7] | outcome [8]
active: growth inhibition [4] 101%

Cc1[nH]c(C)c(-c2ccc(OCc3ccc(F)cc3)cc2)c(=O)c1Cl
inactive: inhibition [2] -10% | inhibition [3] -1% | outcome [5] | outcome [6] | outcome [7] | outcome [8]
active: growth inhibition [1] 96% | growth inhibition [4] 95%

CCN1CCC(NCc2ccc(-c3ccc(Cl)cc3)cc2)CC1
inactive: growth inhibition [1] 33% | inhibition [2] 25% | inhibition [3] -2% | outcome [5] | outcome [6] | outcome [7] | outcome [8]
active: growth inhibition [4] 100%
